Inconclusive results are not listed. A number with no mark means an inactive call. Calls of active or inactive are those of the source. The call rests on the fitted dose curve.

Retinoic acid receptor RXR-alpha (Homo sapiens), sequence (P19793 whole entry, looked up): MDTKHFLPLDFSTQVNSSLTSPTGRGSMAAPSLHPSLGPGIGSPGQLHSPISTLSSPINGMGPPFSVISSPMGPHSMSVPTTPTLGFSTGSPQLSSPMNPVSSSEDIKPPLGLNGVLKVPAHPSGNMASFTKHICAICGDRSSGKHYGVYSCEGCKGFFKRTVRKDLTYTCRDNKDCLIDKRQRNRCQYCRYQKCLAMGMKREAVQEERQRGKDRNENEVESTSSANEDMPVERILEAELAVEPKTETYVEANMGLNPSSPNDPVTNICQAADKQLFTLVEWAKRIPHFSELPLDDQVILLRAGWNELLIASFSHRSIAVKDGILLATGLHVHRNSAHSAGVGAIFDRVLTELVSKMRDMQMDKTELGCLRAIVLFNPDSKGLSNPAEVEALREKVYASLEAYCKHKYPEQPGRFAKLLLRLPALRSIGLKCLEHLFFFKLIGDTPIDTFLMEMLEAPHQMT

This test addresses Retinoic acid receptor RXR-alpha (Homo sapiens) (UniProt P19793). The test is described as follows: qHTS assay for small molecule agonists of retinoid X receptor alpha signaling (AID 588544). To be noted: HEK293T RXRa-UAS-bla, beta-lactamase reporter, 18 h; series mostly up to 76.7 µM; activation: at the top concentration. The text has this:
NIH Chemical Genomics Center [NCGC] U.S. Environmental Protection Agency [EPA] National Institutes of Environmental Health Sciences [NIEHS] National Toxicology Program [NTP] NCGC Assay Overview The Retinoid X receptor (RXR), a nuclear hormone receptor is expressed in liver, spleen, placenta, epidermis, central nervous system. These receptors are able to form homo and heterodimers with other nuclear receptors and due to this heterodimerizing ability, RXR functions as master regulators producing diverse physiological effects. Three subtypes of RXR exist; alpha, beta and gamma. Retinoid X receptor alpha (RXR-alpha) has potential roles in metabolic signaling pathways, skin alopecia, dermal cysts, cardiac development, insulin sensitization etc. Therefore screening environmental chemicals on RXR-alpha signaling can be used for the studies focused on such therapeutic applications.
NCGC Assay Protocol Summary Using a beta-lactamase reporter-gene under control of Retinoid X receptor--alpha (RXR-alpha) response element, a cell-based assay [GeneBLAzer (RXR-alpha -UAS-bla assay developed by Invitrogen] was used to measure RXR-alpha ligands signaling. GeneBLAzer RXR-alpha -UAS-bla HEK293T cells were used with assay medium containing 2% charcoal-stripped FBS. The assay was performed in clear bottom black Greiner 1536-well plates. 9-cis-retinoic acid was used in the screen as the positive control. Library compounds were measured for their ability to stimulate the reporter gene activity. Compounds were screened in a titration series in 1536-well format. The fluorescence intensity (405 nm excitation, 460/530 nm emission) was measured using an EnVision plate reader. Data was normalized relative to 9-cis-retinoic acid control (500 nM, 100%), and DMSO only wells (basal, 0%). Concentration-response titration points for each compound were fitted to the Hill equation yielding concentrations of half-maximal stimulation (EC50) and maximal response (efficacy) values. qHTS protocol for RXR-alpha beta-lactamase assay in agonist mode [Step] [Parameter] [Value] [Description] 1. Reagent; 6 uL; 2500 cells/well 2. Incubation; 37 C for 4 hrs 3. Compounds; 23 nL; 0.59 nM to 92 uM 4. Controls (9-cis-retinoic acid); 23 nL, - One column with dose response, start 38 uM, 1:3 dilutions in duplicates - Final concentrations of 500 nM and 50 nM in two columns 5. Incubation; 37 C for 18 hrs 6. Detection reagent; 1 uL of CCF4-dye 7. Incubation; RT for 2 hrs 8. Detection; Fluorescence; Envision plate reader
Background: In qHTS, concentration-response curves come from the screen itself.
As for `O=C(O)Cc1cccc2ccccc12`, the molecule was classed as inactive.

`CCCNC(=O)NS(=O)(=O)c1ccc(Cl)cc1`: the call was inactive. Consider `O=c1[nH]cnc2c1ncn2[C@H]1CC[C@@H](CO)O1`, for which the call was inactive. Turning to `CC(=O)N[C@@H](CS)C(=O)O`, the “activation” value was 1.75%.

In the case of `CN(C)CCC(c1ccccc1)c1ccccn1` (stereo not given), the “activation” value was 5.36%. As to `CCCCC1C(=O)N(c2ccccc2)N(c2ccccc2)C1=O`, the molecule was classed as inactive. `CC(=O)c1ccc(S(=O)(=O)NC(=O)NC2CCCCC2)cc1`: the molecule was called inactive. Take `O=C(O)c1cc(-c2ccccc2)nc2ccccc12`: the “activation” value was -12.2%. In the case of `O=c1c(O)c(-c2ccc(O)cc2)oc2cc(O)cc(O)c12`, the “activation” value is -16.6%. With `O=C1NC(=O)C(c2ccccc2)(c2ccccc2)N1`, the outcome was inactive.

These data come from PubChem BioAssay (NCATS).
